Data published in PubChem BioAssay AID1159580 (chemical genetic matrix, 2015).
Out of some 5,500 compounds screened, about 2,000 (36%) were called active. Not shown: some 18% with an inconclusive outcome. Cut-off read from the data, not from the text of the source: active = normalized growth mostly below about 0.91 (no sharp cut-off); inconclusive = no clear call, values can overlap the other calls; inactive = mostly above about 0.92. The list shows a part of the results.

Experiment: chemical genetic growth profiling, strain panel (AID 1159580);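 note: tested at 20 µM; growth read once vehicle control cultures reached saturation at 30 °C; 1 = growth at the plate median or of vehicle wells; lower values mean less growth of the strain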
Conditions: growth OD

Measured: normalized growth

NCCCC[C@H](N[C@@H](CCc1ccccc1)C(=O)O)C(=O)N1CCC[C@H]1C(=O)O
inactive: S. cerevisiae deletion strains, locus YKL009W, strain mrt4, active compounds read low 0.973 | S. cerevisiae deletion strains, locus YKL068W, active compounds read low 0.99 | S. cerevisiae deletion strains, locus YKL085W, strain MDH1 (second series), active compounds read low 0.993 | S. cerevisiae deletion strains, locus YKL085W, strain MDH1, active compounds read low 0.993 | S. cerevisiae deletion strains, locus YKL160W, strain elf1, active compounds read low 0.999 | S. cerevisiae deletion strains, locus YKL190W, strain CNB1, active compounds read low 0.981 | S. cerevisiae deletion strains, locus YKR001C, strain vps1, active compounds read low 1.01 | S. cerevisiae deletion strains, locus YKR026C, strain gcn3, active compounds read low 1.04 | S. cerevisiae deletion strains, locus YKR091W, strain srl3, active compounds read low 1.01 | S. cerevisiae deletion strains, locus YLL001W, strain dnm1, active compounds read low 1 | S. cerevisiae deletion strains, locus YLL026W, active compounds read low 0.994 | S. cerevisiae deletion strains, locus YLL041C, strain sdh2, active compounds read low 0.97 | S. cerevisiae deletion strains, locus YLR027C, strain aat2, active compounds read low 0.998 | S. cerevisiae deletion strains, locus YLR039C, strain RIC1, active compounds read low 0.985 | S. cerevisiae deletion strains, locus YLR058C, strain SHM2, active compounds read low 0.984 | S. cerevisiae deletion strains, locus YLR102C, strain apc9, active compounds read low 0.996 | S. cerevisiae deletion strains, locus YLR113W, strain HOG1, active compounds read low 1.01 | S. cerevisiae deletion strains, locus YLR221C, strain rsa3, active compounds read low 0.981 | S. cerevisiae deletion strains, locus YLR258W, strain gsy2, active compounds read low 1.01 | S. cerevisiae deletion strains, locus YLR262C, strain YPT6 (second series), active compounds read low 1.01 | S. cerevisiae deletion strains, locus YLR262C, strain YPT6, active compounds read low 0.94 | S. cerevisiae deletion strains, locus YLR268W, strain sec22, active compounds read low 1 | S. cerevisiae deletion strains, locus YLR320W, strain mms22, active compounds read low 1.03 | S. cerevisiae deletion strains, locus YLR330W, strain CHS5, active compounds read low 0.994 | S. cerevisiae deletion strains, locus YLR342W, strain FKS1 (second series), active compounds read low 1.05 | S. cerevisiae deletion strains, locus YLR342W, strain FKS1, active compounds read low 1 | S. cerevisiae deletion strains, locus YLR357W, strain rsc2, active compounds read low 1.04 | S. cerevisiae deletion strains, locus YLR370C, strain arc18, active compounds read low 0.971 | S. cerevisiae deletion strains, locus YLR371W, strain rom2, active compounds read low 1 | S. cerevisiae deletion strains, locus YLR384C, strain iki3, active compounds read low 0.978 | S. cerevisiae deletion strains, locus YLR418C, strain cdc73, active compounds read low 1 | S. cerevisiae deletion strains, locus YML016C, strain PPZ1, active compounds read low 0.992 | S. cerevisiae deletion strains, locus YML032C, strain rad52, active compounds read low 0.999 | S. cerevisiae deletion strains, locus YML120C, strain ndi1, active compounds read low 0.976 | S. cerevisiae deletion strains, locus YML124C, strain tub3, active compounds read low 0.995 | S. cerevisiae deletion strains, locus YMR058W, strain fet3, active compounds read low 1.02 | S. cerevisiae deletion strains, locus YMR078C, strain ctf18, active compounds read low 0.998 | S. cerevisiae deletion strains, locus YMR125W, strain sto1, active compounds read low 1.04 | S. cerevisiae deletion strains, locus YMR129W, active compounds read low 0.964 | S. cerevisiae deletion strains, locus YMR205C, strain PFK2, active compounds read low 0.984 | S. cerevisiae deletion strains, locus YMR223W, strain ubp8, active compounds read low 0.983 | S. cerevisiae deletion strains, locus YMR231W, strain pep5, active compounds read low 1.02 | S. cerevisiae deletion strains, locus YMR307W, strain GAS1, active compounds read low 1.05 | S. cerevisiae deletion strains, locus YNL067W, strain RPL9B, active compounds read low 0.964 | S. cerevisiae deletion strains, locus YNL071W, strain lat1, active compounds read low 1.02 | S. cerevisiae deletion strains, locus YNL128W, strain TEP1, active compounds read low 0.989 | S. cerevisiae deletion strains, locus YNL153C, strain GIM3, active compounds read low 0.955 | S. cerevisiae deletion strains, locus YNL183C, strain NPR1, active compounds read low 0.96 | S. cerevisiae deletion strains, locus YNL209W, strain ssb2, active compounds read low 1.01 | S. cerevisiae deletion strains, locus YNL233W, strain BNI4, active compounds read low 0.975 | S. cerevisiae deletion strains, locus YNL248C, strain rpa49, active compounds read low 1.01 | S. cerevisiae deletion strains, locus YNL250W, strain rad50, active compounds read low 0.982 | S. cerevisiae deletion strains, locus YNL271C, strain bni1, active compounds read low 0.997 | S. cerevisiae deletion strains, locus YNL298W, strain CLA4, active compounds read low 0.993 | S. cerevisiae deletion strains, locus YNL307C, strain MCK1, active compounds read low 1.01 | S. cerevisiae deletion strains, locus YNL322C, strain KRE1 (second series), active compounds read low 1.02 | S. cerevisiae deletion strains, locus YNL322C, strain KRE1, active compounds read low 0.993 | S. cerevisiae deletion strains, locus YNR049C, strain mso1, active compounds read low 0.964 | S. cerevisiae deletion strains, locus YNR052C, strain pop2, active compounds read low 1.01 | S. cerevisiae deletion strains, locus YOL006C, strain TOP1, active compounds read low 0.922 | S. cerevisiae deletion strains, locus YOL012C, strain htz1 1.17 | S. cerevisiae deletion strains, locus YOL147C, strain pex11, active compounds read low 0.988 | S. cerevisiae deletion strains, locus YOR001W, strain rrp6, active compounds read low 0.967 | S. cerevisiae deletion strains, locus YOR061W, strain CKA2, active compounds read low 0.956 | S. cerevisiae deletion strains, locus YOR069W, strain VPS5, active compounds read low 0.998 | S. cerevisiae deletion strains, locus YOR070C, strain gyp1, active compounds read low 0.941 | S. cerevisiae deletion strains, locus YOR080W, strain dia2, active compounds read low 0.992 | S. cerevisiae deletion strains, locus YOR083W, strain WHI5, active compounds read low 1.01 | S. cerevisiae deletion strains, locus YOR106W, strain vam3, active compounds read low 1 | S. cerevisiae deletion strains, locus YOR136W, strain idh2, active compounds read low 0.994 | S. cerevisiae deletion strains, locus YOR144C, strain elg1, active compounds read low 0.998 | S. cerevisiae deletion strains, locus YOR184W, strain ser1, active compounds read low 1 | S. cerevisiae deletion strains, locus YOR231W, strain MKK1, active compounds read low 1.04 | S. cerevisiae deletion strains, locus YOR265W, strain rbl2, active compounds read low 0.987 | S. cerevisiae deletion strains, locus YOR270C, strain vph1, active compounds read low 1.04 | S. cerevisiae deletion strains, locus YOR290C, strain snf2, active compounds read low 1.02 | S. cerevisiae deletion strains, locus YOR316C, strain cot1, active compounds read low 1 | S. cerevisiae deletion strains, locus YPL051W, strain arl3, active compounds read low 1.01 | S. cerevisiae deletion strains, locus YPL078C, strain atp4, active compounds read low 1.02 | S. cerevisiae deletion strains, locus YPL106C, strain sse1, active compounds read low 0.949 | S. cerevisiae deletion strains, locus YPL240C, strain hsp82, active compounds read low 0.986 | S. cerevisiae deletion strains, locus YPL256C, strain CLN2, active compounds read low 1.02 | S. cerevisiae deletion strains, locus YPR119W, strain clb2, active compounds read low 0.994 | S. cerevisiae deletion strains, locus YPR141C, strain kar3, active compounds read low 0.985 | S. cerevisiae deletion strains, locus YPR163C, strain tif3, active compounds read low 0.988 | S. cerevisiae deletion strains, locus YPR167C, strain met16, active compounds read low 0.999 | S. cerevisiae deletion strains, strain wtn01, active compounds read low 0.998 | S. cerevisiae strains, strain wild type, active compounds read low 0.982
